The results in this text go back to PubChem BioAssay (NCI).

Some test systems named below: SR leukemia; RPMI-8226 leukemia; OVCAR-8 ovarian; OVCAR-5 ovarian; OVCAR-4 ovarian; SK-OV-3 ovarian; IGROV1 ovarian; OVCAR-3 ovarian; HS 578T breast; NCI/ADR-RES ovarian; T-47D breast; BT-549 breast; SW-620 colon; MCF7 breast; HCT-116 colon; HCC-2998 colon; KM12 colon; MDA-MB-468 breast; MDA-MB-435 melanoma.
What all share (assay): NCI-60 one-dose screen, 48 h (100 = growth as untreated, 0 = no growth, -100 = all killed)
Common to all, as to details: 10 µM unless noted

The panel holds about 83,000 compounds, 20% with a hit somewhere; the sample as a whole holds those more often.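 Note: values are percent growth. 100 is the growth of untreated cells, values between 100 and 0 indicate rising inhibition; between -100 and 0 indicates cell death.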 A number with no mark means an inactive call. Activity calls are given as the source filed them. Rule for the calls: active = growth percent below 10; inactive = the rest.

Regarding `C=C1CCC2C3(C)COC(c4cccc(F)c4)OC3CCC2(C)C1C/C=C1/C(=O)OCC1O` (centres undefined), the growth was 9.74% (active) in the test with SR leukemia; 10.5% in the test with RPMI-8226 leukemia; -52.2% (active) in the test with OVCAR-8 ovarian; 22.1% in the test with OVCAR-5 ovarian; -0.215% (active) with OVCAR-4 ovarian; 60.5% in the test with SK-OV-3 ovarian. For the same molecule, the growth with IGROV1 ovarian is -24% (active); with OVCAR-3 ovarian it was -71.8% (active); with HS 578T breast, 15.9%; in the test with NCI/ADR-RES ovarian, -18% (active); with T-47D breast, -5.25% (active); in the test with BT-549 breast, -82.2% (active). The growth with SW-620 colon was -63% (active); in the test on MCF7 breast it was -7.05% (active); in the test with HCT-116 colon, -73.8% (active); in the test on HCC-2998 colon it was -51% (active); with KM12 colon, -27.8% (active); with MDA-MB-468 breast, -35.2% (active).

With `O=C(COc1ccc2c(c1)CCCC(=O)N2)NCc1ccccc1`, the growth with SR leukemia was 27.6%; with RPMI-8226 leukemia, 94.9%; in the test with OVCAR-8 ovarian, 99.5%; in the test with OVCAR-5 ovarian it was 101%; with OVCAR-4 ovarian it was 92%; with SK-OV-3 ovarian it was 89.5%. The growth with IGROV1 ovarian is 111%; in the test on OVCAR-3 ovarian, 85.4%; in the test on HS 578T breast, 94.2%; with NCI/ADR-RES ovarian, 80.2%; with T-47D breast, 95.7%; with BT-549 breast, 104%. In addition, the growth with SW-620 colon was 60.9%; with MCF7 breast it was 59.3%; with HCT-116 colon, 93.5%; in the test with HCC-2998 colon, 95.9%; in the test on KM12 colon, 58.9%; with MDA-MB-468 breast it was 28.8%.

Take `CCOC(=O)c1ccc(Nc2nc(NN)nc(-c3ccc(F)cc3)c2C#N)cc1`: the growth in the test on SR leukemia was 72.4%; in the test with RPMI-8226 leukemia, 103%; in the test on OVCAR-8 ovarian it was 112%; with OVCAR-5 ovarian, 99.5%; in the test on OVCAR-4 ovarian, 98.3%; with SK-OV-3 ovarian, 116%. The growth in the test on IGROV1 ovarian is 109%; with OVCAR-3 ovarian, 103%; in the test on HS 578T breast, 100%; in the test on NCI/ADR-RES ovarian it was 110%; in the test on T-47D breast, 94.7%; in the test with BT-549 breast, 111%. Moreover, the growth with MDA-MB-435 melanoma was 111%; in the test with SW-620 colon, 111%; in the test on HCT-116 colon, 102%; in the test with HCC-2998 colon it was 105%; in the test with KM12 colon it was 109%; with MDA-MB-468 breast, 119%.

Turning to `Clc1cccc(N/N=C/c2c[nH]c3ccc(Br)cc23)n1`, the growth in the test on SR leukemia is -14% (active); with RPMI-8226 leukemia it was 1.81% (active); with OVCAR-8 ovarian it was 42%; in the test with OVCAR-5 ovarian, 14%; in the test with OVCAR-4 ovarian, 61%; in the test on SK-OV-3 ovarian, 25.3%. Besides, the growth is -33.2% (active) in the test with IGROV1 ovarian; 18.6% with OVCAR-3 ovarian; 32.9% in the test on HS 578T breast; 2.49% (active) in the test with NCI/ADR-RES ovarian; 22% with T-47D breast; -6.46% (active) with BT-549 breast. The growth in the test with MDA-MB-435 melanoma was -0.779% (active); with SW-620 colon, 6.71% (active); in the test on HCT-116 colon, 8.25% (active); in the test on HCC-2998 colon, -9.69% (active); in the test on KM12 colon, 4.64% (active); with MDA-MB-468 breast it was -10.3% (active).

`CC12CC[C@@H]3[C@]4(C)COC(c5cn[nH]c5-c5cccc(Br)c5)O[C@@H]4CC[C@@]3(C)[C@@H]1CC(C1=CCOC1=O)O2` (some centres undefined): the growth in the test on SR leukemia is 28%; in the test with RPMI-8226 leukemia it was 13.2%; in the test on OVCAR-8 ovarian it was 31%; in the test on OVCAR-5 ovarian, 76.8%; in the test on OVCAR-4 ovarian, 25.4%; with SK-OV-3 ovarian it was 53.8%. Also, the growth with IGROV1 ovarian is 48.7%; in the test on OVCAR-3 ovarian it was 40.6%; in the test with HS 578T breast, 51.5%; with NCI/ADR-RES ovarian, 25.3%; in the test on T-47D breast, 17.7%; in the test on BT-549 breast it was -3.03% (active). In addition, the growth with MDA-MB-435 melanoma is 36.1%; in the test with SW-620 colon it was 48.5%; in the test on HCT-116 colon, 15.3%; in the test on HCC-2998 colon it was 35.6%; with KM12 colon, 13.5%; with MDA-MB-468 breast, 17.4%.

In the case of `O=C(N1c2ccccc2Sc2ccccc21)n1ccc2cccnc21`, the growth is 12.1% in the test with SR leukemia; 40.4% with RPMI-8226 leukemia; 88.1% with OVCAR-8 ovarian; 98.5% with OVCAR-5 ovarian; 65.6% in the test with OVCAR-4 ovarian; 79.9% in the test with SK-OV-3 ovarian. The growth in the test with IGROV1 ovarian is 72%; in the test with OVCAR-3 ovarian it was 82%; in the test on HS 578T breast, 70.7%; with NCI/ADR-RES ovarian it was 57.7%; in the test on T-47D breast, 27.7%; in the test on BT-549 breast it was 60.2%. In addition, the growth in the test on MDA-MB-435 melanoma was 19.7%; in the test with SW-620 colon, 58.4%; in the test on HCT-116 colon, 34.9%; in the test on HCC-2998 colon it was 85.1%; in the test with KM12 colon, 49.2%; in the test on MDA-MB-468 breast, 51.8%.

As to `Cc1cccc(-c2nc(Nc3cccc(S(N)(=O)=O)c3)c3ccccc3n2)c1`, the growth in the test on SR leukemia is 33%; in the test on RPMI-8226 leukemia, 38.3%; with OVCAR-8 ovarian, 2.28% (active); with OVCAR-5 ovarian, 77.2%; in the test with OVCAR-4 ovarian it was 52.3%; in the test on SK-OV-3 ovarian it was 102%. Moreover, the growth in the test on IGROV1 ovarian is 66.1%; with OVCAR-3 ovarian, 73.4%; in the test on HS 578T breast it was 76.5%; in the test with NCI/ADR-RES ovarian it was 22.8%; with T-47D breast it was 36.4%; with BT-549 breast, 88.6%. Besides, the growth was 67.6% with SW-620 colon; 33.3% with MCF7 breast; -5.73% (active) with HCT-116 colon; -1.53% (active) in the test with HCC-2998 colon; 11.6% in the test with KM12 colon; 38.6% with MDA-MB-468 breast.

On to `COc1cc2oc(-c3cccc(NC(=O)[C@H](Cc4ccccc4)NC(=O)OC(C)(C)C)c3)cc(=O)c2c(OC)c1OC`, for which the growth is 22.5% in the test with SR leukemia; 22.7% with RPMI-8226 leukemia; 26.7% with OVCAR-8 ovarian; 80.8% in the test on OVCAR-5 ovarian; 41.4% in the test on OVCAR-4 ovarian; 78.7% in the test on SK-OV-3 ovarian. Besides, the growth in the test on IGROV1 ovarian was 32.7%; in the test on OVCAR-3 ovarian it was 36.3%; in the test with HS 578T breast, 16.4%; with NCI/ADR-RES ovarian, 29.6%; in the test with T-47D breast, 38.7%; in the test on BT-549 breast, 28.7%. Also, the growth with SW-620 colon is 43.3%; in the test on MCF7 breast, 22.1%; in the test on HCT-116 colon, 15.1%; in the test on HCC-2998 colon, 69.6%; with KM12 colon, 19.5%; in the test on MDA-MB-468 breast, 41.8%.
